A selection: hits, their analogues and other compounds. The true share with any hit is near 1.1%.
Eya2 inh: blocks the phosphatase activity of human Eya2 | recombinant Eya2, OMFP fluorescence dephosphorylation (OMFP is methylfluorescein phosphate) | Potency, µM (doses to about 76.9 µM), actives largely listed as inhibitors | 330,000 tested, 0.006% active | AID 488837
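Eya2 (0.2 uM) preincubated 10 min at ambient with compound, then OMFP substrate added at 50 uM; 10 min reaction in 50 mM HEPES pH 7.5, 50 mM NaCl, 5 uM MgCl2, 0.05% BSA, 1 mM DTT. Fluorescence read at Ex 485/Em 525 nm.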
TrxR1 substrate: is turned over as a substrate by rat TrxR1. O89049. AID 588456. Potency, µM (top dose mostly 114 µM). 390,000 tested, 0.01% active. purified TrxR1 substrate turnover, NADPH consumption readout; also: nearly all actives have a fitted effect of over 50% in size
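Rat TrxR1, dispensed at 90 nM, was prereduced with 400 uM NADPH (final) for 5 min at ~22 deg C, then incubated with compound 15 min before 400 uM selenite. A first-read NADPH fluorescence drop versus no-compound background flagged substrates.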
TrxR1 inh: rat TrxR1 inhibition. recombinant rTrxR1, NADPH fluorescence consumption, selenite substrate. Potency, µM (highest dose often 114 µM), actives largely listed as inhibitors. 390,000 tested, 1% active. AID 588453; also: nearly all actives have a fitted effect of over 65% in size
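Rat TrxR1 (90 nM in the dispensed reagent) was pre-reduced with 400 uM NADPH for 5 min at room temperature, then incubated with compound for 15 min. After 400 uM selenite was added, NADPH fluorescence (Ex 340/Em 450 nm) was followed for 8 min.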
IDH1 R132H inh: human IDH1 R132H inhibition; O75874; IDH1-R132H enzyme, NADPH consumption, diaphorase/resazurin fluorescence; Potency, µM (doses to about 76.6 µM), actives largely listed as inhibitors; 390,000 tested, 0.093% active; AID 602179; also: nearly all actives have a fitted effect of over 65% in size
Target sequence (O75874 whole entry R132H, stated change not applied): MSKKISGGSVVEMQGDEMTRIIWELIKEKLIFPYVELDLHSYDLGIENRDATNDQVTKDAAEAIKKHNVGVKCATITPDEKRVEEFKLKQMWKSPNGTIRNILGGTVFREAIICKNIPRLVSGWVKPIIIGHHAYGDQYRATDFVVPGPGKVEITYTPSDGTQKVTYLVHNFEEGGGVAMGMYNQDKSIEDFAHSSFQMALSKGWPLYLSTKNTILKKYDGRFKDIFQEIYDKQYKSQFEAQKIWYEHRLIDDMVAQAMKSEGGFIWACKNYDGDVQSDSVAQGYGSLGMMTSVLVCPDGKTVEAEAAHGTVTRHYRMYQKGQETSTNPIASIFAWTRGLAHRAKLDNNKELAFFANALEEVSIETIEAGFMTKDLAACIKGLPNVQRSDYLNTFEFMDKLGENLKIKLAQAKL
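IDH1-R132H (0.5 ug/mL dispensed) in pH 7.5 Tris buffer was preincubated 30 min with compound, then given a substrate mix of 0.016 mM NADPH and 2 mM alpha-KG for 80 min at room temperature; remaining NADPH was read by diaphorase/resazurin fluorescence.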
RGS4 inhibitor: blocks human RGS4-accelerated GTP hydrolysis. Transcreener GDP fluorescence polarization, RGS4-accelerated GTP hydrolysis. Potency, µM (series often up to 114 µM), actives largely listed as inhibitors. 390,000 tested, 0.039% active. AID 504845; also: nearly all actives have a fitted effect of over 75% in size
Target sequence (P49798 whole entry, looked up): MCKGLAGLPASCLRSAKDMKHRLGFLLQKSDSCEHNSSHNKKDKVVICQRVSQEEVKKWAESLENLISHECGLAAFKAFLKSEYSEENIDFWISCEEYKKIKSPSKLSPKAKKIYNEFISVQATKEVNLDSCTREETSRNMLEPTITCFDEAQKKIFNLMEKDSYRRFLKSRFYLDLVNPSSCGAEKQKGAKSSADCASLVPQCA
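MLSMR compounds (23 nl, pin-transferred) preincubated 10 min at room temperature with a 500nM (2x) first reagent, then RGS4 at 900nM (2x) plus Transcreener GDP mix added; fluorescence polarization (620/688 nm) read before and after 90 min at 30 °C.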
Large screens that a line does not name were inactive. Calls follow the shape of the dose curve; as a rule, active = well fitted curve in the direction sought with a large enough effect; inconclusive = small, poorly fitted or top-dose-only effect, or another doubt; inactive = no such curve, though single readings can be large; an effect the other way counts as inactive or inconclusive.

CN(C)C(=S)NC(=O)C(c1ccccc1)c1ccccc1	none
Cc1nccn1CC(=O)N/N=C/c1cc(Br)cs1	none
COc1ccc(-c2nc3ccc(NC(=O)COC(C)=O)cc3c(=O)n2Cc2ccccc2)cc1COc1ccc(NC(C)=O)cc1	TrxR1 inh 35.5µM (no result: Eya2 inh, IDH1 R132H inh)
CCOC(=O)/C=C/C(=O)OCC(=O)N1CCN(C(=O)c2ccco2)CC1	TrxR1 inh 50µM
Oc1ccc(CN2CCCc3ccccc32)c2cccnc12	TrxR1 inh 1.26µM, RGS4 inhibitor inconclusive
CSc1ccccc1NC(=O)CN(c1ccccc1)S(=O)(=O)N(C)C	none
CCc1ccccc1NC(=O)c1nnn(CC(=O)Nc2c(C)cc(C)cc2C)c1N	none (no result: Eya2 inh)
O=C(CC(Nc1ccc(Cl)cc1)C(=O)O)c1ccccc1 (stereo unspecified)	TrxR1 inh 28µM, RGS4 inhibitor inconclusive
CN(C)S(=O)(=O)c1ccc(C(=O)NCCN2C(=O)S/C(=C\c3cccnc3)C2=O)cc1	none
Nc1ccc(N2CCCCC2)cc1N1CCCCC1	TrxR1 inh inconclusive, RGS4 inhibitor inconclusive
O=C(NCC(=O)N1CCN(S(=O)(=O)c2cccc(F)c2)CC1)c1ccc(Br)o1	none
Cc1ccc2[nH]c(=O)c(CN(CCCO)Cc3nnnn3Cc3ccccc3)cc2c1	TrxR1 inh 20µM (no result: Eya2 inh, IDH1 R132H inh)
CCOc1c(Cl)cc(CNc2ccc(S(N)(=O)=O)cc2)cc1OC	none
Cc1ccc(N2C(=O)[C@@H]3C(c4cccnc4)=NO[C@@H]3C2=O)cc1	TrxR1 inh 44.7µM
C[C@H](C(=O)OCO/N=[N+](\[O-])N1CCCC1)c1cccc2ccccc12	TrxR1 inh 18µM (no result: Eya2 inh, IDH1 R132H inh)
O=C1c2ccccc2CC[C@H]1CNCCc1ccc(O)cc1	RGS4 inhibitor 4.2µM (no result: Eya2 inh, TrxR1 substrate, TrxR1 inh, IDH1 R132H inh)
Cc1cc(C)n(CCNS(=O)(=O)c2ccc(C)c(C)c2)n1	none
O=C(O)c1cnccn1	TrxR1 inh inconclusive
CCOc1cccc2cc(-c3nnc(NCc4ccco4)s3)c(=O)oc12	TrxR1 inh 7.9µM
O=C1Nc2ccccc2C1Cc1ccccc1 (stereo unspecified)	none
COc1ccccc1C(=O)Nc1ccc(S(=O)(=O)N2CCCCC2)cc1	none
C/C(=N\NC(=S)NCc1ccccc1)c1ccccc1	none
Cc1ccc(C(=O)/C=C/C(=O)O)cc1	TrxR1 inh 2.8µM, RGS4 inhibitor inconclusive
C/C=C(\C)c1nnc(NC(=O)OCC)s1	none
Cc1ccc(Cl)c(NC(=O)COC(=O)c2ccccc2C(=O)c2ccc(Cl)c([N+](=O)[O-])c2)c1Cl	none
O=C(CSc1oc(-c2cccs2)nc1S(=O)(=O)c1ccccc1)Nc1ccc(F)cc1	none (no result: Eya2 inh)
COc1ccc(/C=C/C(=O)c2ccc([N+](=O)[O-])o2)cc1	TrxR1 inh inconclusive
CCCOc1ccc(C(=O)CCNC(Cc2c[nH]c3ccccc23)C(=O)O)cc1 (stereo unspecified)	TrxR1 inh 1.8µM, RGS4 inhibitor inconclusive
Cc1ccccc1NC(=O)CCN1C(=O)c2ccccc2Sc2ncccc21	TrxR1 inh inconclusive (no result: Eya2 inh)
CCN(CC)c1ccc2c(C)c(Cl)c(=O)oc2c1	none
O=C(NC1CCCC1)C(c1ccc(Cl)cc1)N(Cc1ccc(F)cc1)C(=O)CCl (stereo unspecified)	TrxR1 inh 13µM
COc1ccc(-n2nnnc2CNC(=O)C(=O)c2c[nH]c3ccccc23)cc1	none
CCCN1C(=O)/C(=c2\sc3nc(=O)c(Cc4ccc(C)cc4)nn3c2=O)c2ccccc21	TrxR1 inh inconclusive, RGS4 inhibitor inconclusive
COc1ccc(NC(=O)c2ccc(NC(=O)COC(=O)CC(NC(=O)c3ccccc3Cl)c3ccccc3)cc2)cc1 (stereo unspecified)	none
CC1CCN(C(=O)COC(=O)/C=C/c2ccco2)CC1	TrxR1 inh 8.9µM, RGS4 inhibitor inconclusive
NC(=O)c1ccsc1NC(=O)CCS(=O)(=O)c1ccc(Cl)cc1	TrxR1 inh 18µM
Cc1ccc(NC(=O)c2ccc([N+](=O)[O-])o2)c(C)c1	none
Cc1ccccc1-c1nc(CS(=O)CC(=O)NC(C)CCc2ccccc2)c(C)o1 (stereo unspecified)	TrxR1 inh 2.2µM
O=C(COC(=O)c1ccc([N+](=O)[O-])o1)Nc1ccc(Br)cc1F	TrxR1 inh 5µM
CCOC(=O)N(C)OC(=O)Nc1ccc(Cl)c(Cl)c1	TrxR1 inh 16µM, RGS4 inhibitor inconclusive
O=[N+]([O-])c1cc(S(=O)(=O)NCCN2CCOCC2)ccc1Sc1nnnn1-c1ccccc1	TrxR1 inh 20µM
CCOc1ccc(CN(C)C(=O)CCl)cc1	TrxR1 inh 17.8µM
CNCC(O)COc1ccccc1 (stereo unspecified)	TrxR1 inh 71µM
O=C1NC(=O)/C(=C/c2ccc(N3CCOCC3)o2)N1	TrxR1 inh inconclusive
O=C(CCl)Nc1cccc(S(=O)(=O)NC2=NCCCCC2)c1	TrxR1 inh 18µM
CC(=O)c1sc(N/N=C2\CC3CC2C(C)C3(C)C)nc1C (stereo unspecified)	TrxR1 inh 11µM
CCC(=O)OCOc1ccc(/C=C2/CCC(CN(C)C)C2=O)cc1 (stereo unspecified)	TrxR1 inh 1.12µM, RGS4 inhibitor inconclusive (no result: Eya2 inh)
CCCC(=O)NC(C)c1nc2ccccc2[nH]1 (stereo unspecified)	none
Cc1ccc(-c2cc(-c3ccc(F)cc3)c(C#N)c(N)n2)o1	TrxR1 inh 16µM, RGS4 inhibitor inconclusive
CCOC(=O)C1=C(CC)OC(N)=C(C#N)C1c1ccc(NC(C)=O)cc1 (stereo unspecified)	TrxR1 inh 45µM
CCN(CC)C(=O)c1ccc(S(=O)(=O)Cc2ccc(C)cc2)c([N+](=O)[O-])c1	TrxR1 inh 32µM
CCCCN(C)CCNC(=O)Cn1ncc2c3ccccc3n(CCC)c2c1=O	none (no result: Eya2 inh)
Nc1ccc(N2N=C(N3CCCC3)CC2=O)cc1	none (no result: Eya2 inh, TrxR1 substrate, TrxR1 inh, RGS4 inhibitor)
Cc1ccc(NC(=O)C2CCN(c3nnc(-n4cccc4)s3)CC2)cc1Cl	none (no result: Eya2 inh)
Cc1cccc(OCCOc2ccccc2C=C(C#N)C#N)c1	TrxR1 inh 2.8µM
Cc1cc(C(Br)(Br)Br)nc2ccccc12	TrxR1 inh 3.2µM (no result: Eya2 inh, IDH1 R132H inh, RGS4 inhibitor)
CCOC(=O)C1=C(C)N=C2c3ccccc3C(=O)C2C1c1ccc(Cl)cc1 (stereo unspecified)	none
Cc1ccc2[nH]c(=O)c(CN(CCO)Cc3nnnn3Cc3ccccc3)cc2c1	none (no result: Eya2 inh, IDH1 R132H inh)
COc1ccc(CNC(=O)CCc2c(C)nc3c4cccnc4nn3c2C)cc1	none (no result: Eya2 inh)
COc1ccc(C2=Nn3c(nnc3-c3ccccc3Cl)SC2)cc1OC1CCOC1 (stereo unspecified)	none (no result: IDH1 R132H inh)
NC(=O)C1CCN(C2=C(Cl)C(=O)c3ccccc3C2=O)CC1	TrxR1 inh 1µM, RGS4 inhibitor inconclusive

Bioassay records as filed in PubChem BioAssay.
